Rv3671c protease – inhibitors of M. tuberculosis serine protease Rv3671c; inhibition, % at 5.96 µM; 320,000 tested, 0.048% active; AID 2606; in the data active = inhibition above about 38%;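 also: extracellular domain of Rv3671c used as enzyme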
Mtb FBA inh – inhibitors of M. tuberculosis fructose-bisphosphate aldolase; purified M. tuberculosis FBA, fluorescence read-out; P9WQA3; 360,000 tested, 2.3% active; inhibition, % at 1 µM; AID 588726; in the data active = inhibition above about 27%
Mtb UGM inh – blocks M. tuberculosis UGM enzyme; P9WIQ1; purified UGM, fluorescence polarization probe displacement; inhibition, % at 10 µM; 320,000 tested, 0.06% active; AID 504406; in the data active = inhibition above about 10%, passing the limit was not always enough; inconclusive = no clear call, values can overlap the other calls
Target sequence (P9WIQ1 whole entry, looked up): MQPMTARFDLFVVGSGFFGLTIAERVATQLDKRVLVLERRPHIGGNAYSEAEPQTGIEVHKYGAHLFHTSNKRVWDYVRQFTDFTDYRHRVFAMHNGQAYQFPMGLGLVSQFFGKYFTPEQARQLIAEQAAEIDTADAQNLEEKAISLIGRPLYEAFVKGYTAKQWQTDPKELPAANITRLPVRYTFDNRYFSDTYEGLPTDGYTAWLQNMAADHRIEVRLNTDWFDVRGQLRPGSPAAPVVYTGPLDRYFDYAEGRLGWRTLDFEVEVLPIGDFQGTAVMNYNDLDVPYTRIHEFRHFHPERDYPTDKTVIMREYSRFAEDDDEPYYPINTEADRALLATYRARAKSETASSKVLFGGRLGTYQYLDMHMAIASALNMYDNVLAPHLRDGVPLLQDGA
Mtb bLac sens – beta-lactam sensitization of Mtb H37Rv; M. tuberculosis H37Rv growth with meropenem, percent inhibition; inhibition, % at 25 µM; 330,000 tested, 0.27% active; AID 434955; call rule not given here;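 also: growth measured after seven days incubation then overnight dye step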
GDH-TPI inh – inhibits GDH-TPI coupling enzymes, artifact for Mtb FBA screen. 360,000 tested, 1.2% active. GDH-TPI coupled enzyme counterscreen, NADH absorbance. inhibition, % at 4.8 µM. AID 588335; in the data active = inhibition above about 30%
RecA intein inh – inhibitors of M. tuberculosis RecA intein splicing; P9WHJ3; cell-free RecA intein splicing, fluorescence; inhibition, % (test concentration not listed); 290,000 tested, 0.75% active; AID 2221; in the data active = inhibition above about 30%; inconclusive = no clear call, values can overlap the other calls
Hits are given with their value; . = inactive; ? = inconclusive; / = no result given; + = active, no number. Sampled rows, rich in hits. Any-hit rate of the full collection: about 4%.

SMILES | Rv3671c protease | Mtb FBA inh | Mtb UGM inh | Mtb bLac sens | GDH-TPI inh | RecA intein inh
Cc1ccc(CNCCCn2cnc3c(OCc4ccccc4)ncnc32)o1 | / | . | / | / | . | /
N#Cc1c(-c2ccccc2)nc(SCC(=O)N(c2ccccc2)c2ccccc2)[nH]c1=O | . | . | . | . | . | .
Cc1ccc(-n2c(N)cc(=O)nc2SCC(=O)NC2CCCCC2)cc1C | . | . | . | . | . | .
C=CCc1cc(/C=C2/NC(=S)NC2=O)cc(OC)c1O | . | . | . | . | . | .
O=C1NC(=O)/C(=C/c2ccco2)N1 | . | . | . | . | 40 | /
Brc1ccc(/C=N/c2nc3ccccc3n2CCN2CCOCC2)cc1 | . | . | 17 | . | . | .
COc1ccc(CCNC(=O)c2cnc3scc(C)n3c2=O)cc1OC | . | . | . | . | 32.9 | .
Cc1cc(OCC(=O)NC(Cc2ccc(Cl)cc2)C(=O)O)c2c3c(c(=O)oc2c1)CCC3 (stereo not drawn) | . | 72 | . | . | . | .
CCCOc1ccc(-c2nc(C#N)c(N3CCC(C(N)=O)CC3)o2)cc1 | . | + | . | . | . | .
CCC(C)NC(=O)c1cc2c(=O)n3ccccc3nc2s1 (stereo not drawn) | . | + | . | . | . | .
COCCCn1c(N)c(C(=O)OC(C)COC)c2nc3ccccc3nc21 (stereo not drawn) | . | + | . | . | . | .
COC(=O)[C@H](CC(C)C)NC(=O)Cn1cnc(C(=O)Nc2ccc(C)c(C)c2)n1 | / | . | / | / | . | /
COc1ccc2c(c1)CCc1cc(C(=O)O)sc1-2 | . | + | . | . | . | .
O=C1N/C(=N\N=C\c2ccco2)SC1Cc1ccccc1[N+](=O)[O-] (stereo not drawn) | . | . | . | . | 38 | .
O=C(NCc1cccs1)c1cc2c(s1)-c1ccccc1OC2 | . | + | . | . | . | .
Cc1c(CCNC=O)cc(C)c2c3c(oc12)CCCC3 | / | . | / | / | . | /
CCn1cc(/C=C(\NC(=O)c2ccccc2F)C(=O)N2CCN(C)CC2)c2ccccc21 | / | . | / | / | 39 | /
COc1ccccc1C(=O)N/C(=C\c1cn(C)c2ccccc12)C(=O)NCCN1CCOCC1 | / | . | / | / | . | /
Cc1cccc(/C=N/NC(=O)C(C)Nc2cccc3ccccc23)n1 (stereo not drawn) | . | . | . | . | . | 75
O=C(N/N=C/c1ccc2c(c1)OCO2)c1ccc(NC(=O)c2ccccc2Cl)cc1 | . | . | . | . | 35.3 | .
CCOC(=O)c1cc(C)[nH]c(=O)c1C#N | . | 161 | . | . | . | .
Cc1nn(-c2ccc(F)cc2)c(Cl)c1/C=N/NC(=O)c1cccs1 | . | . | . | . | . | .
COc1cc(/C=N/NC(=O)Cc2ccccc2)cc([N+](=O)[O-])c1O | . | . | . | . | 59 | .
O=C(NNC(=S)Nc1cccc2ccccc12)c1cccc(Br)c1 | . | . | . | . | 35.0 | .
CCN(CC)C(=O)c1ncn(C)c1C(=O)N(CC)CC | . | . | . | . | . | /
SMILES | Rv3671c protease | Mtb FBA inh | Mtb UGM inh | Mtb bLac sens | GDH-TPI inh | RecA intein inh
O=C(COc1ccc2c3c(c(=O)oc2c1)CCC3)Nc1ccc(CN2CCOCC2)cc1 | . | . | . | . | . | .
COc1cccc(CCNC(=O)CCCC(=O)c2ccccc2)c1 | . | . | . | . | . | .
COc1cccc2[nH]c3c(=O)[nH]cnc3c12 | / | 133 | . | . | . | .
CCCc1cc(-n2ccnc2)n2c(nc3ccccc32)c1C#N | . | . | . | . | . | .
COC(CNC(=O)c1coc2nc3ccccc3nc12)OC | . | 120.1 | . | . | . | .
CC1(C(=O)NCc2ccccc2)Cc2c(-c3ccccc3)ccnc2O1 (stereo not drawn) | / | . | / | / | . | /
COC(=O)C(C)Sc1ncnc2c1nnn2-c1ccc(F)cc1 (stereo not drawn) | . | . | . | . | . | 53
C[C@@H]1CN([C@H](C)CO)C(=O)CCCn2nncc2CO[C@@H]1CN(C)C(=O)C1CC1 | / | . | / | / | . | /
COc1ccc(-n2c(C)c(C(C)=O)c(C(C)=O)c2C)cc1 | . | . | . | . | . | .
COc1ccc(CCNC(=O)COc2cc(C)cc3oc(=O)cc(C)c23)cc1OC | . | . | . | . | . | .
CCOc1ccc(C(=O)CCC(=O)N2CCN(S(=O)(=O)c3cccc(F)c3)CC2)cc1 | . | . | . | . | . | /
Cc1cc(=O)oc2cc(OCCSCCN3CCCCC3)ccc12 | . | . | . | . | 36 | .
CC(C)C(NC(=O)CCNC(=O)c1ccc([N+](=O)[O-])cc1)c1nc2ccccc2[nH]1 (stereo not drawn) | . | . | . | . | . | /
O=C(CSc1nc2ccccc2o1)N/N=C/c1ccc(O)c(O)c1 | . | . | . | . | 54 | .
CCOC(=O)COc1ccc(/C=C2\C(=O)NC(=S)N(c3ccc(OC)cc3)C2=O)cc1OC | . | . | . | . | . | .
Cc1cc(=O)oc2cc(OCC(=O)N/N=C/c3ccccc3O)ccc12 | . | . | . | . | . | .
Cc1ccc(NS(=O)(=O)c2ccc(C(=O)NCCCN3CCCC3=O)cc2)cc1 | . | . | . | . | . | /
O=C(N/N=C\c1ccc(COc2ccc([N+](=O)[O-])cc2)o1)c1ccc(Cl)cc1 | . | . | . | . | 42 | .
CC(C)c1ccc(Oc2cccc3c2S(=O)(=O)N(C2CCCC2)CC(COCc2ccccc2)O3)cc1 (stereo not drawn) | / | . | / | / | . | /
O=C(Cc1ccccc1)Oc1coc(CSc2ncccn2)cc1=O | . | . | . | . | . | .
Nc1nccnc1C(=O)OCC(=O)N1CCN(S(=O)(=O)c2ccc(Cl)cc2)CC1 | . | 148 | / | . | . | .
O=C(Nc1ccc2oc(-c3cccnc3)nc2c1)c1ccc(Br)o1 | . | . | . | . | . | .
CCCCN(C(=O)c1ccc(Cl)c(S(=O)(=O)N2CCOCC2)c1)c1c(N)n(CCC)c(=O)[nH]c1=O | . | . | . | . | . | .
CC1CCCC(NC(=O)c2cc(S(=O)(=O)N3CCCCC3)c[nH]2)C1C (stereo not drawn) | / | . | / | / | . | /
COc1ccccc1NC(=O)N(Cc1cc2cc(OC)c(OC)cc2[nH]c1=O)CC1CCCO1 (stereo not drawn) | . | . | . | . | 34.3 | .
SMILES | Rv3671c protease | Mtb FBA inh | Mtb UGM inh | Mtb bLac sens | GDH-TPI inh | RecA intein inh
CC(=O)c1ccc(N2CCN(C(=S)Nc3cccc(F)c3)CC2)cc1 | . | . | . | . | 35 | .
COc1cccc(NC(=O)Cc2nnc(SCCOc3ccccc3)n2C)c1 | . | . | . | . | . | .
O=C(Oc1cc2oc(=O)cc(-c3ccccc3)c2cc1Cl)C1CCCCC1 | . | 31.6 | . | . | . | .
COc1cc(/C=C(/C#N)C(=O)NCc2ccccc2)cc(OC)c1OC | . | . | . | . | 50 | .
COc1cccc(/C=C/C(=O)OCC(=O)NCCCc2ccccc2)c1OC | . | . | . | . | . | /
Cc1ccc(S(=O)(=O)c2cc3c(=O)n4ccccc4nc3n(C3CCCC3)c2=N)cc1 | . | . | . | . | . | .
CCn1cc(/C=C(\NC(=O)c2ccccc2F)C(=O)NCCCn2ccnc2)c2ccccc21 | . | . | . | . | 32.8 | .
Cc1ncc([N+](=O)[O-])n1CCOC(=O)c1cc(Cl)cc(Cl)c1N | . | . | . | . | . | .
COc1ccc(/C=C2\SC(N3CCCCC3)=NC2=O)cc1 | . | . | . | . | 47.4 | .
COc1ccc(C(=O)N/N=C/c2sc(=O)n(Cc3cccc(C(=O)O)c3)c2Cl)cc1 | . | . | . | . | 36 | .
